# A selection: hits, their analogues and other compounds. The true share with any hit is near 14%.
# HCMV antiviral = blocks human cytomegalovirus replication; activity change, negative = inhibition, % at 57.5 µM; HFF cells, HCMV-luciferase reporter, 72 h; active compounds read low; 4.5% of 410,000 active; in the data active = activity change below about -60%; inconclusive = no clear call, values can overlap the other calls; inactive = above about -39%
#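 Screen run at 2 compound doses on HFFs infected with reporter HCMV, MOI 1 PFU/cell. Luciferase activity from cell lysates at 72 h post infection gave inhibition relative to buffer-only and Salinomycin wells.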
# Pf growth 48h = inhibits P. falciparum growth in the first generation, 48 h; P. falciparum luciferase growth in erythrocytes, 48 h; Potency, µM (top dose mostly 28.7 µM), hits mostly inhibitors; 5.9% of 310,000 active; AID 504832
#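 Parasite viability was followed by luminescence of a genomically integrated firefly luciferase. Cultures held 0.1% parasitemia at 2% hematocrit (final), incubated under 5% CO2 at 37 C.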
# MARV entry inh = blocks Marburg virus binding to or entry into cells | Marburg virus pseudotyped entry inhibition, cell reporter | Potency, µM (series often up to 37.8 µM), hits mostly inhibitors | 1.8% of 300,000 active | AID 540276; calls by dose curve; tested in HEK293 cells
# LASV entry inh = inhibitors of Lassa virus binding or cell entry; Potency, µM (titrated, usually from 37.9 µM), hits mostly inhibitors; 1.2% of 300,000 active; AID 540256; Lassa virus pseudotype entry inhibition, cell reporter; calls by dose curve; tested in HEK293 cells; note: nearly all actives have a fitted effect of over 50% in size
# HCV inh = HCV inhibition; Huh7.5.1 HCVcc-Cre infection, luciferase reporter, 44 h; Potency, µM (series often up to 41.8 µM), actives largely listed as inhibitors; 3.4% of 340,000 active; AID 651820
#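 Infectious HCV cell culture screen: compound-treated cells (1,000/well, pre-plated 4 h) are infected with HCVcc-Cre at roughly 0.5 moi and grown 44 h. Infection is quantified by luciferase signal after 15 min substrate incubation at room temperature.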
# Pf growth 96h = inhibits malaria parasite growth, 96 h. P. falciparum luciferase reporter growth, 96 h. Potency, µM (titrated, usually from 28.7 µM), hits mostly inhibitors. 6.9% of 320,000 active. AID 504834
#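 Parasite growth measured via integrated firefly luciferase reporter in P. falciparum. Infected erythrocytes at 2% hematocrit, 0.05% parasitemia final were treated 96 hours at 37 C under 5% CO2, and luminescence was read.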
# A number is an active result; . = inactive; ? = inconclusive; / = no result given; ! = not active in a repeat; [ ] = remark or other dose. Unless noted, calls come from the whole dose curve; as a rule, active = well fitted inhibition curve with a large enough effect; inconclusive = small, poorly fitted or top-dose-only effect, or another doubt; inactive = no such curve, though single readings can be large or run the other way.
SMILES,HCMV antiviral,Pf growth 48h,MARV entry inh,LASV entry inh,HCV inh,Pf growth 96h
O=C(CN1CCC(n2nnc3cc(F)ccc32)CC1)Nc1ccccc1N1CCOCC1,?,1.7µM,13µM!,.,.,.
COc1ccc(C(C)(C)C)cc1NC(=O)OC[C@@H]1CSCCS(=O)(=O)N1,.,/,/,.,/,/
COc1ccc(OC)c(NC(=O)c2cn(CC(C)C)c(=O)c3cc(OC)c(OC)cc23)c1,.,/,.,?,/,/
O=C(NCCC1=CCCCC1)C1CCC(CNc2nc(=S)[nH]c3ccccc23)CC1 (stereo not given),-62.4,?,.,/,?,.
CCO/C=C/C(=O)N(C)CCC#N,.,.,?,.,.,11.7µM
COc1ccc(CN(C)C(=O)c2ccc(OCC(=O)Nc3cccc(C(F)(F)F)c3)c(OC)c2)cc1,-61.9,/,/,/,/,/
O=C(CSc1nc2ccccc2s1)Nc1ccc(N2CCOCC2)c(Cl)c1,.,.,.,.,?,?
COc1ccccc1OCC(=O)Nc1ccccc1C(=O)N1CCCCC1,.,.,.,.,.,.
Cc1ccccc1NCC(=O)Nc1cc(S(=O)(=O)N2CCCCC2)ccc1C,.,?,/,/,.,?
Cc1cccc(S(=O)(=O)Nc2nc3ccccc3nc2OC(C)C)c1,?,.,.,.,.,.
COc1ccc(O)c(CN2CCC(n3nccc3NC(=O)CCOc3ccccc3)CC2)c1,.,13µM,/,/,.,?
CCCSc1ccc(-c2nn(-c3ccccc3)cc2/C=C(/C#N)C(=O)NCCCOC)cc1,.,.,.,.,.,3.7µM
O=C(c1cccc(Cl)c1)N1CCN(c2ccc3c(c2)C2CC3CCN2C(=O)OCc2ccccc2)CC1 (stereo not given),.,/,/,/,/,/
Cc1ccc(-c2nnn(CC(=O)N(c3ccccc3)C(C(=O)NCC3CCCO3)c3ccc(F)cc3)n2)o1 (stereo not given),.,.,?,.,.,.
N=c1c(C(=O)NC2CCCCC2)cc2c(=O)n3ccccc3nc2n1Cc1cccnc1,.,?,.,.,?,.
CCN(C(=O)Cn1nc(Cc2cccnc2)c2ccccc2c1=O)c1ccccc1F,?,/,.,.,/,/
Cc1ccc(NC(=O)c2cccs2)cc1NC(=O)c1ccc(F)cc1,.,.,?,.,?,10µM
O=C(CN(Cc1ccccc1Cl)C(=O)c1ccc(CN2CCOCC2)o1)NCc1ccccc1,.,.,.,.,.,6.6µM
Cc1cc(N2CCOCC2)nc2ccc(NC(=O)CCC(=O)N3CCN(c4ccccc4)CC3)cc12,.,.,.,?,?,?
CC(NC(=O)c1ccco1)C1COc2ccccc2O1 (stereo not given),.,/,.,.,.,10µM
CC1CC(C)CC(C)C(O)C(C#N)=CC=CCC(C2CCCC2C(=O)O)OC(=O)CC(O)C(C)C1 (stereo not given),-97.4,/,0.447µM,1.41µM,?,/
CCCN1C(=O)SC(CC(=O)Nc2ccc(C)cc2)C1=O (stereo not given),.,.,?,.,.,?
O=C(NCCc1csc(-c2ccccc2)n1)c1cccs1,.,.,/,/,?,.
COc1ccc(S(=O)(=O)N2CCC(Oc3ccc(-n4cnnn4)cc3)CC2)cc1,.,/,.,.,/,/
COc1ccc(COc2cc(-c3cccc(OC)c3)nc3ccc(NC(C)=O)cc23)cc1,.,.,.,?,?,.
SMILES,HCMV antiviral,Pf growth 48h,MARV entry inh,LASV entry inh,HCV inh,Pf growth 96h
Cc1cc(Cl)c(S(=O)(=O)N2CCSCC2)cc1OCC(=O)NC1CCCCC1,-95,/,9.2µM,?,6.3µM,.
CC(C)(C)c1ccc(OCC(=O)Nc2ccc(S(=O)(=O)Nc3ncccn3)cc2)cc1,.,/,/,.,/,/
CC1(C(=O)NS(=O)(=O)c2cccs2)CCN1C(=O)CC1CCCC1 (stereo not given),.,/,/,/,/,/
CCN1CCN(C(=O)C2CCN(S(=O)(=O)c3ccc(Br)cc3)CC2)CC1,?,.,.,.,.,?
CC(C)COC(=O)C1C(=O)CC(C)(O)C(C(=O)OCC(C)C)C1c1cccnc1 (stereo not given),.,9.3µM,.,.,.,/
Cc1cc(C)c(NC(=O)CCCN2C(=O)COc3ccc(C)cc32)c(C)c1,.,/,?,?,/,/
Cc1cc(NC(=O)C(C)Oc2ccc(Cl)cc2Cl)n(-c2ccccc2)n1 (stereo not given),.,/,?,.,?,5.86µM
COc1ccc(COc2cc(-c3cccc(OC)c3)nc3ccc(NC(=O)c4ccc(N(C)C)cc4)cc23)cc1,/,2.3µM,?,?,?,2.9µM
Cc1ccc(S(=O)(=O)N2CCN(C(=O)CSc3ncn[nH]3)CC2)c(C)c1,.,.,.,?,.[8.37 µM],.
COC(=O)c1ccccc1NC(=O)C1=CC(c2ccc3c(c2)OCO3)=NS(=O)(=O)N1C,.,/,.,.,/,/
Cc1occc1-c1nnc(SCC(=O)Nc2ccccc2)n1Cc1ccccc1,-62,?,?,.,.,.
CCOC(=O)[C@@H](NC(=O)/C=C/[C@H]1O[C@@H](n2cc(C)c(=O)[nH]c2=O)C[C@@H]1O)C(C)C,.,/,/,/,/,/
Cc1ccc(NS(=O)(=O)c2ccc3c(c2)NC(=O)CCS3)cc1F,.,9.3µM,.,.,.,.
O=C(NC(Cc1c[nH]c2ccccc12)C(=O)Nc1ccc(F)c([N+](=O)[O-])c1)c1cccs1 (stereo not given),-87.5,.,0.794µM,0.581µM,?,?
Cc1ccc(NS(=O)(=O)c2c(C)nc3sccn3c2=O)cc1,.,.,/,/,.,.
COc1cccc(C(=O)C[n+]2ccccc2/C=N/O)c1,.,.,.,.,.,.
CCn1cc(CN2CCC(C(=O)Nc3cccc(-c4cccc(F)c4)c3)CC2)cn1,-63,?,.,.,8.9µM,.
CN(C(=S)NC(=O)c1ccccc1Br)C1CCCCC1,.,.,.,.,.,4.7µM
Clc1ccc(-n2nnnc2-c2cnc3ccccc3c2-c2ccccc2)cc1,-72,5.2µM,.,.,?,10µM
COc1ccc2oc(C(=O)Nc3nc4ccc(S(C)(=O)=O)cc4s3)c(C)c2c1,-60.1,?,.,.,.,.
COc1ccc(CN(C(=O)c2ccc(C)cc2)c2cccc(N)c2)cc1,.,?,/,/,.,?
COc1ccc([C@@H]2[C@@H]3C(=O)N(C(C)(C)C)C(=O)[C@@H]3[C@]3(CC(C)C)C(=O)N(c4ccc(C(F)(F)F)cc4)C(=O)N23)cc1,.,11.7µM,/,/,.,3.7µM
CCOC(=O)N(C)C[C@@H]1OCc2cnnn2CCCC(=O)N([C@H](C)CO)C[C@H]1C,.,/,/,/,/,/
Cc1ccc(-c2c[n+](Cc3cccc(Cl)c3)c3n2CCC3)cc1,-86,?,?,?,.,?
Nc1nc(CN2CCN(Cc3ccccc3)CC2)nc(Nc2ccccc2)n1,.,?,?,.,.,13µM
N[C@@H]1C(O)OC(CO)C(O)C1O (stereo not given in full),/,.,/,/,/,.
CN(C)c1ccc(C(=O)c2ccccc2)cc1,.,/,.,.,.,.
